Data from the supplement of paper PMC10849652.
Of roughly 8,800 targets only a part is listed; those with a hit were picked by preference. About 0.5% of all pairs of compound and target were hits. Unmarked numbers belong to inactive results.

Experiments:
Experiment in all cases: log2 fold change, soluble protein after heating vs DMSO (PISA); higher = thermal stabilisation; K562 lysate, 10 uM; active = over 0.2 and 3.5 SD of the protein, either way, in both replicates (recomputed)
[1] = compound: C1=CC=C(C=C1)[C@H](COC2=CC3=C(C=C2)NC(=O)N3)NC(=O)C4=CC=CN(C4=O)CC5=CC(=C(C=C5)F)F
Procedure, shortened: (§1)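 Pellets of K562 cells were dounce-homogenised in PBS pH 7.4 with 1 mM MgCl2, and the crude extract was held at 1 mg/mL protein for a 30 min treatment with 10 μM compound. Aliquots were heated for 3 min over 48°C-58°C and pooled before NP-40 was added to 0.5% at 4°C. The supernatant from 21,000xg for 90 min was quantified by TMTpro 16plex LC-MS/MS with channel sums equalised. Values are reported from duplicates as log-two fold change in thermal stability relative to solvent controls.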

[2] = compound: CC1=C(SC2=C1C(=N[C@H](C3=NN=C(N32)C)CC(=O)N)C4=CC=C(C=C4)Cl)C
Procedure, shortened: as §1

[3] = compound: CC1=C2C(=CC=C1)N=C(N(C2=O)C3=CC=CC=C3C)CN4C=NC5=C(N=CN=C54)N
Procedure, shortened: as §1

[4] = compound: Cc1sc2c(c1C)C(c1ccc(Cl)cc1)=N[C@@H](CC(=O)OC(C)(C)C)c1nnc(C)n1-2
Procedure, shortened: as §1

[5] = compound: c1ccc([C@@H]2C[C@H]2NC2CCNCC2)cc1
Procedure, shortened: as §1

Chain of UniProt Q92879 (Q92879 whole entry, looked up): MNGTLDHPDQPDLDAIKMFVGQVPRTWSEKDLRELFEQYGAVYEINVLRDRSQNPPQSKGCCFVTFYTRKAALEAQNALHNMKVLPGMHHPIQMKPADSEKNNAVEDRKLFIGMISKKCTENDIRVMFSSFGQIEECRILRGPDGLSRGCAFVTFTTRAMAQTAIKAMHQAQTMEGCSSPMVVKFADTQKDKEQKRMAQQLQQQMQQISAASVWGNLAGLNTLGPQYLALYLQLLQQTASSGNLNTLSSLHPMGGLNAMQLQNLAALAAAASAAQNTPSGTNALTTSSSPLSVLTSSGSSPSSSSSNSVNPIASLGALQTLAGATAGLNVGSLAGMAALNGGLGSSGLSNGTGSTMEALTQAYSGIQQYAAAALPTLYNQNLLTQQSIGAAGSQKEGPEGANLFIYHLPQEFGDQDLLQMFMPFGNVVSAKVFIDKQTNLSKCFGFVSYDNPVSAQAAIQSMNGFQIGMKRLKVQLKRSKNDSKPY
Chain of UniProt P14635 (P14635 whole entry, looked up): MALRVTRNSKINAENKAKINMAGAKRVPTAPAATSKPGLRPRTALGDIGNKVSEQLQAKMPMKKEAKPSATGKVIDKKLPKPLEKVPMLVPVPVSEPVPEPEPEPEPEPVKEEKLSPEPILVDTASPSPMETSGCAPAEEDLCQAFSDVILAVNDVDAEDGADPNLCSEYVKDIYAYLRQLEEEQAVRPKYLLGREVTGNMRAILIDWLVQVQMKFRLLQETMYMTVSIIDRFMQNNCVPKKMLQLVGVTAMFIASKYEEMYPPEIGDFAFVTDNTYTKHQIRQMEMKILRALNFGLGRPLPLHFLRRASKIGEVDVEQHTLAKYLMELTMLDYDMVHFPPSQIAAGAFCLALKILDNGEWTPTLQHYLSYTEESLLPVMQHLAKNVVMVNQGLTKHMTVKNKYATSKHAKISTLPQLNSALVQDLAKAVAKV
Chain of UniProt Q9BUK0 (Q9BUK0 whole entry, looked up): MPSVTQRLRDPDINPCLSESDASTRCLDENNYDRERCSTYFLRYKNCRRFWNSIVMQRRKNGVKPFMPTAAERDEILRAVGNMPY
Chain of UniProt Q9NXV6 (Q9NXV6 whole entry, looked up): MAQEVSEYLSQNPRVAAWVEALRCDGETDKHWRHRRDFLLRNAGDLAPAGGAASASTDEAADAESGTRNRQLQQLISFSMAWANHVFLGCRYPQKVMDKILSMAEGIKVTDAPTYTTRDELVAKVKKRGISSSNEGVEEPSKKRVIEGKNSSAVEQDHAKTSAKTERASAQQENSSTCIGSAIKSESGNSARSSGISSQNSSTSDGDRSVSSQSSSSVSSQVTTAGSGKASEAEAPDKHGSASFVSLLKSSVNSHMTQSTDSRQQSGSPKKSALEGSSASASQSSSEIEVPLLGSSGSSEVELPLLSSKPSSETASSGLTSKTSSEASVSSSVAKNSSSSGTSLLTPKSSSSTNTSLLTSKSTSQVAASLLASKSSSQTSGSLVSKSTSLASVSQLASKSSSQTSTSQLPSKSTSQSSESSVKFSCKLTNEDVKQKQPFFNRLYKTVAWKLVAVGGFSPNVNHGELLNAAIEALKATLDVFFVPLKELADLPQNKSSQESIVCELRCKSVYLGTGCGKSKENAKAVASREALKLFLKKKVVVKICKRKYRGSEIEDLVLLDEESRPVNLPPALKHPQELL
Chain of UniProt P01024 (P01024 whole entry, looked up): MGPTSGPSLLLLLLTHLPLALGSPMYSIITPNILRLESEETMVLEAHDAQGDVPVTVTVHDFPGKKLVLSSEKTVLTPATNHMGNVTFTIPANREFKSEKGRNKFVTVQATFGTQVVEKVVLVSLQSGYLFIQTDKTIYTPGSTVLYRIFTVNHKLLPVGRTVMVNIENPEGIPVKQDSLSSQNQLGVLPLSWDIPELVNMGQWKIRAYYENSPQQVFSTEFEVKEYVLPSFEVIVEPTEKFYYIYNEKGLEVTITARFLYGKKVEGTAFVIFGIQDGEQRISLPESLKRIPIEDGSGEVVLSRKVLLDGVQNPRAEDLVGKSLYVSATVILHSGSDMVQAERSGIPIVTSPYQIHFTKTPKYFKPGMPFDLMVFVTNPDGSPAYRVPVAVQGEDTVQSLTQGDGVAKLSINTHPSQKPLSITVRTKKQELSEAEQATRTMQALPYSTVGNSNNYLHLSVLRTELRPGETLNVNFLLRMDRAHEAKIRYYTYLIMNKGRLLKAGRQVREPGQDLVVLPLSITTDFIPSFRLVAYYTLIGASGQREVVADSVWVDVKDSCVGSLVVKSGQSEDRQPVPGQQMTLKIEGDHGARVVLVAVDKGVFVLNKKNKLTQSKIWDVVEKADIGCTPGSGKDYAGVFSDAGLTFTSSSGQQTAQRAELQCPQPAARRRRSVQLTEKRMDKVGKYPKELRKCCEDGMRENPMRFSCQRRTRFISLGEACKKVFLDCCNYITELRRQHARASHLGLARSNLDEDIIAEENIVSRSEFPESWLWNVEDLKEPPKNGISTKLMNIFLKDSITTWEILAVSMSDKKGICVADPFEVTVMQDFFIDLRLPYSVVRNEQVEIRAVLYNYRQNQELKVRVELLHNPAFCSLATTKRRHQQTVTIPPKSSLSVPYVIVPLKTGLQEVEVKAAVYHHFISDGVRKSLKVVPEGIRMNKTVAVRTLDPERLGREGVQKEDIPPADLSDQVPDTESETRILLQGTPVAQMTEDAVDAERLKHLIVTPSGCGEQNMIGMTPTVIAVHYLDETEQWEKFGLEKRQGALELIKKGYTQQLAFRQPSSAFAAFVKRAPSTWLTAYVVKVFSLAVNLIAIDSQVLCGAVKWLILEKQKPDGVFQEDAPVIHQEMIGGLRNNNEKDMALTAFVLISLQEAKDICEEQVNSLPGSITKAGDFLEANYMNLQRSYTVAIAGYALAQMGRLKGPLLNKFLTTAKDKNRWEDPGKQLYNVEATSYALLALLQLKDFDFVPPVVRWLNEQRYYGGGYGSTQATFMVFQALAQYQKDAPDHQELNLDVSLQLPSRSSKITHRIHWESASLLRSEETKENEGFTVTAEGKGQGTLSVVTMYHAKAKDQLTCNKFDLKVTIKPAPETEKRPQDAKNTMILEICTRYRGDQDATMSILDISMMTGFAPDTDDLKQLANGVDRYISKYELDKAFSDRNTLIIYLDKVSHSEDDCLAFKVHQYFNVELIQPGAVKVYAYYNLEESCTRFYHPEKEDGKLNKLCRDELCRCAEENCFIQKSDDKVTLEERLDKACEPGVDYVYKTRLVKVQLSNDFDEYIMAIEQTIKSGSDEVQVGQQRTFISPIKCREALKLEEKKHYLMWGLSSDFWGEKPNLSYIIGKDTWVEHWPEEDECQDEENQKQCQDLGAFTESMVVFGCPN
Chain of UniProt Q96NL8 (Q96NL8 whole entry, looked up): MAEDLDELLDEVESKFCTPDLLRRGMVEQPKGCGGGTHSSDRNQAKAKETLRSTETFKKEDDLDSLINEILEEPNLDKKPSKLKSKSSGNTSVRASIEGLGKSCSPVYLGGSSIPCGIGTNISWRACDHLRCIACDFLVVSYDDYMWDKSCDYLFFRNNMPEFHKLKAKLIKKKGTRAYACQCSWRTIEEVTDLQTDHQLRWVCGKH
Chain of UniProt Q8N5I9 (Q8N5I9 whole entry, looked up): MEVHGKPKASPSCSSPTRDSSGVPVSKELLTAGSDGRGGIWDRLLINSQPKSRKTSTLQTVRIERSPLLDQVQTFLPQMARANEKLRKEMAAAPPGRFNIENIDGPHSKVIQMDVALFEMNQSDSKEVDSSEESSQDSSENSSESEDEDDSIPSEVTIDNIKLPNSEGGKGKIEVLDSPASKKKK
Chain of UniProt Q8NBU5 (Q8NBU5 whole entry, looked up): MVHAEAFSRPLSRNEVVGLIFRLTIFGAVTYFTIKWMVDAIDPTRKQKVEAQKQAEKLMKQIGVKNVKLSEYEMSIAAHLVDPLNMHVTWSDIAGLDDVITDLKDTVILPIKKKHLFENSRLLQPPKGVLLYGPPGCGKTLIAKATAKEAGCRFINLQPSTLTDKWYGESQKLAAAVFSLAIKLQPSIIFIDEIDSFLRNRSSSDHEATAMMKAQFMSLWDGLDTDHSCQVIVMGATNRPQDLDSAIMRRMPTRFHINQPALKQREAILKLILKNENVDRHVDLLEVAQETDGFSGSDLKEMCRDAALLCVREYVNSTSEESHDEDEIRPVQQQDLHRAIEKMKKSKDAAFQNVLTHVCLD
Chain of UniProt Q12981 (Q12981 whole entry, looked up): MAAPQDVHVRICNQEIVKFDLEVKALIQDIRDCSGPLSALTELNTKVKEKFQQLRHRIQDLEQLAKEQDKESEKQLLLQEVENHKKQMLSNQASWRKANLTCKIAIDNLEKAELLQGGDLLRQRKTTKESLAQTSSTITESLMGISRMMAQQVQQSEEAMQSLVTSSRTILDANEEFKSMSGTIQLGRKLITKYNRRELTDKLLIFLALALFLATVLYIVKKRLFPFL
Chain of UniProt Q8N5S9 (Q8N5S9 whole entry, looked up): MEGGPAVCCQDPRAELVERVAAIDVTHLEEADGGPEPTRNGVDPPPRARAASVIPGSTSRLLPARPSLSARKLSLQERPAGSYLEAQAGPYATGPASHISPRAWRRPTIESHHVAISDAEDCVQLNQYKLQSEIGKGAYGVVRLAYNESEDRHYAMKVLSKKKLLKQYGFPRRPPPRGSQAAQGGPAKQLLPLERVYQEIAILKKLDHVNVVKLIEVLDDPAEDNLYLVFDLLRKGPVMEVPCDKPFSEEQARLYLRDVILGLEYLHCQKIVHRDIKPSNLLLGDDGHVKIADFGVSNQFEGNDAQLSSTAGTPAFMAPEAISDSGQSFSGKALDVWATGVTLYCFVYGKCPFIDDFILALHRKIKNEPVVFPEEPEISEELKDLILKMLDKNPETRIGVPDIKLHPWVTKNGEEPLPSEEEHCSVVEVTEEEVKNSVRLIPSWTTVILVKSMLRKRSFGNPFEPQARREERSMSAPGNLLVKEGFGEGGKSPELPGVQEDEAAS
Chain of UniProt P08962 (P08962 whole entry, looked up): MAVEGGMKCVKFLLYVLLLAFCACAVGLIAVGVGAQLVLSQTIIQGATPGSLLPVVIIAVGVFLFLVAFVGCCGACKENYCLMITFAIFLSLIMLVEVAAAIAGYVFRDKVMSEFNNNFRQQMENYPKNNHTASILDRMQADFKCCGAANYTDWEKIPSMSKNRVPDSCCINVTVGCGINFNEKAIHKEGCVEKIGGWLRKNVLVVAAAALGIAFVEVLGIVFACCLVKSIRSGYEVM

Target	log2 fold change [1]	log2 fold change [2]	log2 fold change [3]	log2 fold change [4]	log2 fold change [5]
CDK11B (UniProt P21127)	-0.035	0.029	0.005	0.035	-0.001
AURKA (UniProt O14965)	-0.053	-0.001	-0.042	-0.055	-0.157
CAMKK1 isoform 2 (UniProt Q8N5S9)	0.006	0.03	0.011	0.071	-0.103
C18orf32 (UniProt Q8TCD1)	0.039	0.004	-0.245	-0.028	0.076
CCDC130 (UniProt P13994)	0.01	0.038	–	–	–
BTK isoform 2 (UniProt Q06187)	-0.049	-0.033	0.012	-0.002	-0.064
CAPNS1 (UniProt U3KPR7)	0.019	0.122	–	–	–
CEP41 (UniProt Q9BYV8)	-0.026	-0.06	-0.106	-0.068	-0.045
BRD2 isoform 2 (UniProt P25440)	0.024	1.06 (active)	0.081	0.644 (active)	0.071
CHD1L (UniProt Q86WJ1)	-0.012	0.036	0.037	-0.009	0.052
BOLA2 (UniProt Q9H3K6)	-0.052	0.01	-0.019	0.034	0.078
C12orf45 (UniProt Q8N5I9)	0.074	0	-0.007	-0.008	-0.122
ATAD1 (UniProt Q8NBU5)	-0.052	0.032	-0.015	-0.092	0.002
C3 (UniProt P01024)	0.013	0.054	0.132	-0.035	-0.03
CELF1 isoform 4 (UniProt Q92879)	0.04	-0.005	0.07	0.044	0.144
CHCHD7 isoform 4 (UniProt Q9BUK0)	0.08	-0.052	0.074	-0.071	-0.22
AURKAIP1 (UniProt Q9NWT8)	0.05	0.032	-0.014	0.024	0.034
BRAF (UniProt P15056)	-0.024	-0.051	0.012	-0.017	-0.06
CD63 (UniProt P08962)	0.006	0.001	-0.008	-0.13	-0.242
BCAR1 isoform 6 (UniProt P56945)	0.01	0.013	-0.045	-0.043	0.107
BSDC1 (UniProt Q9NW68)	0.155	-0.025	0.021	-0.004	-0.026
CHD3 isoform 3 (UniProt Q12873)	-0.009	0.027	0.024	0.035	0.038
CCNYL1 (UniProt Q8N7R7)	-0.007	-0.089	-0.009	-0.058	-0.079
ATG4A (UniProt Q8WYN0)	0.008	0.022	0.068	-0.01	-0.103
CCNB1 (UniProt P14635)	-0.019	0.063	0.038	-0.032	0.036
CDK5RAP1 (UniProt Q96SZ6)	0.266 (active)	-0.117	0.05	-0.023	-0.004
ATP2B4 (UniProt P23634)	-0.021	0.036	0.059	0.029	-0.081

Target	log2 fold change [1]	log2 fold change [2]	log2 fold change [3]	log2 fold change [4]	log2 fold change [5]
ATG7 (UniProt O95352)	0.014	0.003	0.028	-0.014	0.044
ATM (UniProt Q13315)	-0.015	0.013	-0.037	0.038	-0.036
C19orf54 (UniProt Q5BKX5)	0.04	0.102	-0.007	0.033	0.043
CDK13 (UniProt Q14004)	-0.091	-0.031	-0.052	0.049	0.052
C1orf112 (UniProt Q9NSG2)	0.066	-0.011	-0.007	0.066	-0.345
CDKN2AIP (UniProt Q9NXV6)	0.01	0.024	0.027	-0.041	-0.013
CEPT1 (UniProt Q9Y6K0)	-0.13	-0.017	0.062	-0.054	0.061
CDAN1 (UniProt Q8IWY9)	-0.011	0.011	0.062	0.026	0.005
CBX1 (UniProt P83916)	0.031	-0.03	0.032	0.009	0.13
CCDC32 isoform 2 (UniProt Q9BV29)	-0.132	-0.103	-0.058	0.015	-0.109
BCKDK (UniProt O14874)	-0.036	-0.007	-0.037	0.016	0.012
CDC40 (UniProt O60508)	0.036	0.003	-0.099	0.099	-0.03
ATRIP (UniProt Q8WXE1)	-0.042	-0.02	-0.056	-0.032	0.093
ATE1 isoform 2 (UniProt O95260)	-0.015	-0.008	-0.004	0.009	-0.087
BNIP1 (UniProt Q12981)	0.021	-0.051	0.001	0.018	0.149
C15orf41 (UniProt Q9Y2V0)	0.111	-0.007	0.029	0.084	-0.008
CDK5RAP3 isoform 4 (UniProt Q96JB5)	-0.011	-0.018	0.022	-0.01	-0.154
CDK9 isoform 2 (UniProt P50750)	-0.001	-0.043	-0.015	-0.008	-0.114
CDK16 isoform 2 (UniProt Q00536)	-0.02	-0.059	-0.11	-0.011	-0.049
CDC45 isoform 3 (UniProt O75419)	0.076	-0.01	0	-0.018	0.026
CHCHD1 (UniProt Q96BP2)	-0.026	0.024	-0.04	-0.091	0.627 (active)
AVEN (UniProt Q9NQS1)	0.205	0.025	0.003	0.013	-0.058
BRD4 (UniProt O60885)	0.022	0.868 (active)	0.003	0.415 (active)	-0.015
C8orf37 (UniProt Q96NL8)	0.072	-0.08	-0.094	-0.008	0.141
CENPQ (UniProt Q7L2Z9)	-0.02	-0.02	0.038	0.021	-0.013
CARD11 (UniProt Q9BXL7)	0.193	0.252	0	-0.084	-0.019
